Assay outcomes: PubChem, several laboratories
Only some compounds are listed: those with a hit (about 3.5% of all), similar ones and a draw of the others.
FBA Mtb inh: Mtb FBA enzyme inhibitors, primary screen, biochemical, fluorescence, strain H37Rv | purified M. tuberculosis FBA, fluorescence read-out | AID 588726, 2011 | inhibition, % at 1 µM | 2.3% of 360,000 active | Fructose-bisphosphate aldolase (Mycobacterium tuberculosis (strain ATCC 25618 / H37Rv)), …; in the data active = inhibition above about 27%;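 note: 0% = vehicle and 100% = reference inhibitor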
GDH-TPI counter: GDH-TPI coupling enzyme inhibitors, primary screen, artefact control for M. tuberculosis FBA inhibitor project, biochemical, absorbance, full deck; inhibition, % at 4.8 µM; GDH-TPI coupled enzyme counterscreen, NADH absorbance; AID 588335, 2011; 1.2% of 360,000 active; in the data active = inhibition above about 30%;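 note: 0% = DMSO wells and 100% = wells lacking the enzyme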
FadD28 FP inh: inhibitors of FadD28 bisubstrate probe binding, primary screen, biochemical, fluorescence polarization, single point; inhibition, % at 12.5 µM; Mycobacterium tuberculosis FadD28 fatty-acid-AMP ligase; 0.22% of 360,000 active; in the data active = inhibition above about 8.5%, passing the limit was not always enough
Rv3671c protease: Rv3671c serine protease inhibitors, primary screen, biochemical, fluorescence polarization, M. tuberculosis H37Rv; P9WHR9; 0.048% of 320,000 active; AID 2606, 2010; inhibition, % at 5.96 µM; in the data active = inhibition above about 38%;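 note: extracellular domain of Rv3671c used as enzyme; 0% = enzyme with DMSO and 100% = no enzyme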
Mtb hypoxia rep: PubChem AID 1159583; 0.1% of 300,000 active; fluorescence inhibition, % (no concentration beside the values); M. tuberculosis hypoxia-regulated fluorescent reporter, fluorescence; in the data active = fluorescence inhibition mostly above about 23%, no sharp cut-off; inactive = mostly below about 17%
UGM FP inh: M. tuberculosis UGM enzyme inhibitors, primary screen, biochemical, fluorescence polarization, single point | UDP-galactopyranose mutase (Mycobacterium tuberculosis (strain ATCC 25618 / H37Rv)), … | purified UGM, fluorescence polarization probe displacement | inhibition, % at 10 µM | 0.06% of 320,000 active | AID 504406, 2011; in the data active = inhibition above about 10%, passing the limit was not always enough
Target sequence (P9WIQ1 whole entry, looked up): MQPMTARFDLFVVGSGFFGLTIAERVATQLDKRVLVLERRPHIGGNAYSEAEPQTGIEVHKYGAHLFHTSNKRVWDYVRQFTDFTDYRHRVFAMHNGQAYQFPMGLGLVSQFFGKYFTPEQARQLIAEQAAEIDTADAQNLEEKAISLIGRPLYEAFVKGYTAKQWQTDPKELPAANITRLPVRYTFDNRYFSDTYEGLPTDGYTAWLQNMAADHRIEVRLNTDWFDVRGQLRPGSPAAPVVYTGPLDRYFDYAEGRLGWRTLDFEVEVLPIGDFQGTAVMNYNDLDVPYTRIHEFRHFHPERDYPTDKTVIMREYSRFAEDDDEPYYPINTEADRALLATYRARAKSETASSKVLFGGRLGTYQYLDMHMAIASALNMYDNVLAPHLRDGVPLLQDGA
* hit, by the source's call; nt = not tested or not shown; + = active, no number.

SMILES	FBA Mtb inh	GDH-TPI counter	FadD28 FP inh	Rv3671c protease	Mtb hypoxia rep	UGM FP inh
CCc1ccc(NC(=O)C(=O)NN=C(C)CC(=O)NCCOC)cc1	nt	nt	nt	nt	8.7	nt
Cc1csc(N/N=C/c2ccc(O)c([N+](=O)[O-])c2)n1	-5.2	39.1*	9.3*	14.7	nt	2.2
COc1ccc(C(C)=NNC(=S)NCCc2ccccc2)c(O)c1	nt	nt	nt	nt	6.8	nt
COc1ccc(C(=O)Nc2ccc(-c3ccc(C)o3)cc2)cc1S(=O)(=O)N1CCOCC1	2.2	37.9*	-1.1	-7.3	-4.6	2.0
COc1ccc(-c2nnc(NC(=O)c3ccco3)s2)cc1	1.0	45.4*	-0.5	-6.1	5.3	0.3
C#CCOCCOCCOCCNc1nc(N2CCN(C(=O)C(C(C)C)n3cc(CCO)nn3)CC2)nc(N2CCN(C(=O)C(C(C)CC)n3cc(CCCCN)nn3)CC2)n1 (stereo not given)	nt	nt	nt	nt	16.5	nt
CON=Cc1cccn1-c1nccc(OC)c1C#N	nt	nt	nt	nt	11.0	nt
OC1(C#Cc2c(-c3ccsc3)oc3ccc(N4CCOCC4)cc23)CCCCC1	24.2	17.5	-3.7	4.4	-0.6	-2.8
CCCCn1c(=N)c(S(=O)(=O)c2ccc(Br)cc2)cc2c(=O)n3cccc(C)c3nc21	0.9	9.6	-3.6	-2.6	5.3	-1.5
COc1cccc(-c2nnc(NC(=O)c3ccco3)s2)c1	7.0	41.2*	1.0	2.3	-4.1	3.8
CC(=NNC(=O)c1ccccc1)C(=O)O	nt	nt	nt	nt	4.9	nt
O=C(OCC#CCSc1nnc(-c2cccc3ccccc23)o1)c1ccc2ccccc2c1	1.6	22.4	-3.7	-11.5	20.1	-2.6
Cc1ccc2[nH]c3c(c2c1)CCCC3=O	12.1	12.0	-2.7	-1.5	nt	-2.3
Cc1ccc(/C=C2\SC(=S)N(/N=C/c3cc([N+](=O)[O-])ccc3O)C2=O)o1	-21.8	23.8	26.2*	17.5	nt	4.2
CCOc1c2ccc(C(=O)NCc3ccco3)cc2nn1CC	38.7*	6.9	-4.1	-0.6	-1.7	1.3
Cc1oc(-c2ccccc2)nc1C(=O)OCC(=O)NCc1ccccc1	5.5	2.8	nt	1.0	-3.6	-2.9
Nc1nnnn1CC(=O)NN=Cc1cc([N+](=O)[O-])ccc1O	nt	nt	nt	nt	3.6	nt
COc1ccc(C=NN2C(=O)C3C4C=CC(C4)C3C2=O)cc1[N+](=O)[O-] (stereo not given)	nt	nt	nt	nt	-5.6	nt
CCOC(=O)CN1N=C(/C=C/c2ccc(OC)cc2)CCC1=O	1.1	37.9*	0.9	2.2	nt	2.3
O=C(O)C1CCN(C(=O)CCN2C(=O)S/C(=C\c3ccccc3)C2=O)CC1	-1.7	34.9*	0.3	4.1	nt	-2.3
Cn1cc(/C=C2\SC(=S)N(NC(=O)c3ccccc3)C2=O)c2ccccc21	-9.3	21.0	2.0	-31.4	6.8	-3.1
CCC1=C(OC(=O)N(CC)CC)N2C(=O)OC(=NCC3CC3)[C@]2(C)C2C1=CCC1C(=O)N(C)C(=O)C12 (stereo not given in full)	nt	nt	nt	nt	11.0	nt
Oc1cccc2cc3cccc(O)c3c(O)c12	-3.0	5.3	-7.3	37.8*	nt	1.4
COc1ccc2[nH]c(C(=O)Nc3ccc(F)cc3Br)cc2c1	5.8	32.4*	-1.9	0.2	7.1	-0.4
COc1ccc(C=NNC(=O)C2(O)c3ccccc3-c3ccccc32)cc1	nt	nt	nt	nt	5.8	nt
SMILES	FBA Mtb inh	GDH-TPI counter	FadD28 FP inh	Rv3671c protease	Mtb hypoxia rep	UGM FP inh
CCN(CC)c1ccc(/C=C2\C(=O)NC(=S)N(C)C2=O)o1	-33.6	-13.1	-3.2	-15.3	58.4*	-6.6
CCCCCn1c(=NC(=O)c2ccco2)c(C(=O)OCC)cc2c(=O)n3ccccc3nc21	144.4*	10.3	-4.8	-9.2	-3.4	2.4
CCOC(=O)c1c(-c2ccccc2)oc2ccc(OCC(=O)O)cc12	161.2*	-1.3	-5.7	-8.2	4.3	1.5
O=[N+]([O-])c1ccc(NCCCO)c(S(=O)(=O)N2CCOCC2)c1	-2.5	40.2*	-5.2	-0.5	10.5	0.9
COc1cc(C=NNC(=O)c2cc(-c3ccccc3OC(C)C)nc3ccccc23)ccc1O	nt	nt	nt	nt	-12.6	nt
COC(=O)C1=C(c2ccc(OC)c(OC)c2)CC2CCC1N2C(=O)N1CCCC1 (stereo not given)	nt	nt	nt	nt	7.0	nt
COc1cc(C=NNc2ccc([N+](=O)[O-])cc2S(=O)(=O)N2CCOCC2)cc(OC)c1OC	nt	nt	nt	nt	-4.0	nt
CCOC(=O)c1cc(-c2ccc(/C=C3/C(=O)NC(=O)C(C#N)=C3C)o2)ccc1Cl	2.3	34.6*	15.2*	-5.4	15.9	4.2
Cc1ccc(-c2nnc(Nc3ccc(C(=O)N(C)C)cc3)c3ccccc23)cc1S(=O)(=O)NC(C)(C)CO	-0.9	37.4*	-2.4	-2.5	9.2	-0.5
COc1ccc(-c2[nH]ncc2CN(Cc2nccn2C)C(C)C)c(F)c1	-1.2	4.4	1.0	10.5	-2.4	-0.4
O=C(O)CCC(=O)Nc1ccc(-c2nnc(-c3ccco3)o2)cc1	140.8*	16.9	0.7	4.4	8.5	-2.5
Cc1ccccc1OCC(=O)NN=Cc1ccncc1	nt	nt	nt	nt	6.9	nt
CCCc1[nH]n(-c2ccc([N+](=O)[O-])cc2)c(=O)c1C=NCCCn1ccnc1	-1.0	31.9*	-1.2	-8.4	4.6	1.2
Cc1cc(/C=C2\C(=N)N3N=C(CC(=O)N4CCOCC4)SC3=NC2=O)c(C)n1-c1ccccc1	0.6	33.6*	-3.5	-7.2	11.8	0.5
COC(=O)Cc1cc(=O)oc2cc(OC)ccc12	118.5*	14.6	-1.1	-8.5	5.8	-0.5
CCOc1ccc(N/N=C(/C#N)C(N)=O)cc1	-3.7	33.3*	-0.5	-4.8	nt	0.9
CCOP(=O)(Oc1ccccc1)c1c([N+](=O)[O-])cc(C(F)(F)F)cc1[N+](=O)[O-] (stereo not given)	0.9	5.0	-0.5	-0.6	41.8*	0.9
O=C(NN=Cc1cccnc1)c1cc(-c2ccccc2Cl)nc2ccccc12	nt	nt	nt	nt	0.2	nt
COc1ccccc1NC(=O)c1c(NC(=O)CCC(=O)O)sc2c1CCCCC2	10.3	31.2*	-1.0	8.6	-5.8	0.2
O=C(NC1CCCC1)c1cccc2c1C(=O)c1ccc(C=Cc3ccccc3)cc1S2(=O)=O	nt	nt	nt	nt	20.2	nt
COc1ccccc1C1=CC(=O)CC(c2ccc(F)cc2)C1 (stereo not given)	nt	nt	nt	nt	23.0	nt
COCc1cc(C)nc(OCC(=O)N/N=C/c2ccc(O)cc2O)c1C#N	2.2	34.7*	1.3	-2.8	nt	-2.7
O=C(c1coc(=O)c(Br)c1)N1CCC(C(O)(c2ccccc2)c2ccccc2)CC1	69.7*	32.5*	-3.5	7.5	12.2	2.7
O=C(N=Nc1c(O)[nH]c2ccc(Br)cc12)c1ccco1	-3.4	38.9*	-2.9	nt	nt	nt
CN(C)CCCNc1oc(-c2ccccc2)nc1C#N	130.6*	6.0	1.3	-6.4	6.1	-0.2
CCc1cc(=O)oc2c3c(cc(OCC(=O)NCCCn4ccnc4)c12)OC(C)(C)CC3	164.1*	4.9	-2.5	0.9	nt	0.2
O=C(Nc1ccc(-c2nnc(-c3ccco3)o2)cc1)C(c1ccccc1)c1ccccc1	7.3	19.4	-2.3	-4.6	-1.8	0.1
COc1cccc(/C=N/NC(=O)C(=O)N/N=C/c2cccc(OC)c2OC)c1OC	-0.3	19.1	-1.6	-5.7	nt	-1.4
